# Screening results: PubChem BioAssay, National Center for Advancing Translational Sciences (NCATS)
# PNC inhibitor – High Content Assay for Compounds that inhibit the Assembly of the Perinucleolar Compartment | activity change (PNC), negative = inhibition, % at 10 µM | actives 3.1% (n = 140,000) | PC3M PTB-GFP, PNC prevalence imaging, 16 h; active compounds read low | AID 2417, 2010;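 active = readout at or below -70, meaning at least 70% loss of cells showing the perinucleolar compartment, a nuclear body marking cancer cells; inconclusive = readout between -30 and a set limit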
#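 PC3M cells stably expressing PTB-GFP, 750–1000 cells/well, treated 16 h at 37 °C with compound (23 nl of library stock), in duplicate. After paraformaldehyde fixation and Hoechst stain, imaged at 20x; PNC prevalence scored by image analysis.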
# GLA inh pH 4.5 – qHTS Assay for Inhibitors of Human alpha-Galactosidase at pH 4.5. Alpha-galactosidase A (Homo sapiens), P06280. 230,000 tested, under 10 active. purified enzyme, 4-MU-alpha-Gal fluorescence, pH 4.5. activity change, negative = inhibition, % at 105 µM
# GLA spleen mod – qHTS Assay for Inhibitors and Activators of Human alpha-Galactosidase From Spleen Homogenate | human spleen homogenate, 4MU-alpha-Gal fluorescence, 40 min | actives 0.008% (n = 240,000) | Potency, µM (titrated, usually from 80 µM), actives largely listed as inhibitors | AID 2107, 2009
# Target sequence (P06280 32-429 limits assumed): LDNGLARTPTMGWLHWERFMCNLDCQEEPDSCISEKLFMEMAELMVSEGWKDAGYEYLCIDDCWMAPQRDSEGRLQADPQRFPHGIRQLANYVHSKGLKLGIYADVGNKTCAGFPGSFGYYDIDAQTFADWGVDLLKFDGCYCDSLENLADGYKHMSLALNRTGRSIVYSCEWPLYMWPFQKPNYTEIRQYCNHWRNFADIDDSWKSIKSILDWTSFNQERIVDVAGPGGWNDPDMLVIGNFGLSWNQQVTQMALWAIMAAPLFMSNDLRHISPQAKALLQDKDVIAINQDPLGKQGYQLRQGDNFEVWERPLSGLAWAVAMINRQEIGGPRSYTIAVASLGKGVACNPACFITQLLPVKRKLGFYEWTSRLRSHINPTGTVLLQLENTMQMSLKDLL
#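 Fluorogenic readout (Ex 365/Em 440 nm) of 4-methylumbelliferone released from 1 mM 4-MU-alpha-galactoside by spleen homogenate, 40 min at 37C, pH 5.0. Data normalized to no-enzyme and enzyme controls; Hill-equation AC50 from compound titrations.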
# HPGD block – qHTS Assay for Inhibitors of HPGD (15-Hydroxyprostaglandin Dehydrogenase); AID 894, 2007; Potency, µM, actives largely listed as inhibitors; purified HPGD, NADH fluorescence kinetic, PGE2 substrate; actives 4.3% (n = 150,000); 15-hydroxyprostaglandin dehydrogenase [NAD(+)] (Homo sapiens), P15428; active = well fitted inhibition curve with a large enough effect, not every such curve was filed as active; inconclusive = small, poorly fitted or top-dose-only effect, or another doubt; inactive = no such curve, though single readings can be large or run the other way
#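 20 nM HPGD preincubated 15 min at room temperature with compound in 50 mM Tris-HCl pH 8, 0.01% Tween 20. Started with 1 mM NAD+ and 30 uM prostaglandin E2; NADH fluorescence (360/450 nm) read 5 times over 30-s intervals, last minus first.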
# ALDH1A1 block – qHTS Assay for Inhibitors of Aldehyde Dehydrogenase 1 (ALDH1A1). Potency, µM (titrated, usually from 75.3 µM), usual class: inhibitors. Aldehyde dehydrogenase 1A1 (Homo sapiens), P00352. Purified ALDH1A1, NADH fluorescence, propionaldehyde substrate. actives 7.3% (n = 220,000); active = well fitted inhibition curve with a large enough effect, not every such curve was filed as active; inconclusive = small, poorly fitted or top-dose-only effect, or another doubt; inactive = no such curve, though single readings can be large or run the other way
# 12-hLO inh – qHTS Assay for Inhibitors of 12-hLO (12-human lipoxygenase); Polyunsaturated fatty acid lipoxygenase ALOX12 (Homo sapiens), P18054; purified 12-hLO, xylenol orange hydroperoxide absorbance; Potency, µM (highest dose often 57.1 µM), actives largely listed as inhibitors; actives 0.12% (n = 150,000); AID 1452, 2008; also: nearly all actives have a fitted effect of over 55% in size
#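 Purified human 12hLO (150 nM), preincubated 15 min with compound, then 40 uM arachidonic acid for 30 min, room temperature, Hepes pH 7.0 with 0.01% Triton X-100. Hydroperoxide detected by ferrous iron/xylenol orange; 573/405 nm absorbance ratio gives reaction progress.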
# A number is an active result; i = inactive; ? = inconclusive; nt = not tested or not shown; [ ] = another dose, or the depositor's remark. Only some compounds are listed: those with a hit (about 10% of all), similar ones and a draw of the others. Unless noted, calls follow the shape of the dose curve; as a rule, active = well fitted curve in the direction sought with a large enough effect; inconclusive = small, poorly fitted or top-dose-only effect, or another doubt; inactive = no such curve, though single readings can be large; an effect the other way counts as inactive or inconclusive.
SMILES,PNC inhibitor,GLA inh pH 4.5,GLA spleen mod,HPGD block,ALDH1A1 block,12-hLO inh
Cc1cc(/C=C2\C(=N)N3N=C(C(C)C)SC3=NC2=O)c(C)n1Cc1ccccc1,nt,i,i,nt,nt,nt
Cc1ccccc1N1C(=O)CSC1=C(C#N)C#N,nt,i,i,nt,3.55µM,nt
CCOC(=O)c1c(C)n(OCc2ccccc2)c2ccc3c(no[n+]3[O-])c12,-80,i,i,i,i,i
O=C(c1ccc(Cl)c([N+](=O)[O-])c1)N1CCN(c2ccccn2)CC1,i,i,i,i,10µM,i
CC(=O)c1cc(C#N)c(SCc2ccccc2)nc1C,?,i,i,i,17.8µM,i
CCCCn1c(NCc2ccc(N(C)C)cc2)nc2ccccc21,nt,i,i,nt,14µM,nt
CC1O[C@@H](O[C@H]2C(Oc3cc(O)c4c(c3)OC(c3ccc(O)cc3)CC4=O)OC(CO)C(O)C2O)C(O)C(O)C1O (some centres undefined),nt,i,i,i,i,i
O=C(CCCn1c(SCC(=O)NCC2CCCO2)nc2ccccc2c1=O)NCc1ccccc1 (centres undefined),i,i,i,i,i,i
CCCn1c(-c2ccc(F)cc2)nc2c(NCCCCN3CCCC3)nc(C)nc21,nt,i,i,?,?,i
CS[C@@H](CC(=O)O)C(=O)O,nt,nt,nt,i,i[13.5 µM],i[11.4 µM]
CC1(C)CC2CC(C)(CN2C(=O)CN2C(=O)c3ccccc3C2=O)C1 (centres undefined),?,i,i,i,i,i
COCCn1c(CNc2ccc(F)cc2)nnc1SCC(=O)Nc1ccc(OC)cc1OC,i,i,i,i,13µM,i
CC(C)c1ccc2nc3sc(C(=O)N4CCc5ccccc5C4)c(N)c3cc2c1,i,i,i,15.8µM,i,i
c1ccc(Nc2nc(-c3ccoc3)nc3ccccc23)cc1,nt,nt,i,nt,?,nt
CCOC(=O)N1CCN(CCC(=O)Nc2ccc(OC)cc2)CC1,i,i,i,i,i,i
Cc1ccc(-n2ncc3c(NCC4CCCO4)ncnc32)c(C)c1 (centres undefined),i,i,i,2.2µM,i,i
O=C1C=C[C@@H](O)[C@H]2[C@@H]3C(=O)N(C4CCCCC4)C(=O)[C@@H]3CC[C@H]12,nt,nt,i[17.5 µM],nt,?,nt
O=C(Nc1ccccc1)Oc1cccc(Br)c1,nt,i,i,nt,nt,nt
COC(=O)/C(C#N)=C1/SC=C(C)N1c1ccccc1,?,i,i,i,11µM,i
Cc1ccc(C)n1-c1sc2c(c1C(=O)O)CCCC2,i,i,i,i,28.2µM,i
C=CCN1C(c2ccc(Br)cc2)=CS/C1=C(/C#N)c1nnc(N2CCOCC2)n1-c1ccccc1,i,i,i,i,3.16µM,i
Cc1ccc(SCC(=O)NCCN2C(=O)CSC2=O)c(C)c1,-100,i,i,i,i,i
CC1CCN(c2c(NCc3ccc(C(=O)N(C)C4CCCCC4)cc3)c(=O)c2=O)CC1,nt,i,i,nt,nt,nt
O=c1[nH]c(NCc2ccccc2)nc2c1CCCC2,i,i,i,12.6µM,i,i
O=C(N/N=C/c1cn(Cc2ccccc2)c2ccccc12)c1ccncc1,nt,i[21.1 µM],i,nt,14µM,nt
SMILES,PNC inhibitor,GLA inh pH 4.5,GLA spleen mod,HPGD block,ALDH1A1 block,12-hLO inh
C[C@@H](C(=O)N[C@@H](CO)Cc1ccccc1)[C@H]1C[C@]1(C)[C@H](NC(=O)OCc1ccccc1)c1ccccc1,nt,?,i,i,7.1µM,i
COC(=O)N/N=C/c1cc(Cl)c(OCc2ccc(F)cc2)c(OC)c1,-87,i,i,i,i,i
O=C(N/C=C/c1ccco1)OCc1ccccc1,nt,i,i,nt,?,nt
C=CC[C@@H]1C=C[C@@H](O/N=C\[C@@H](OC)[C@H](C)/C=C\CC(=O)OC)[C@@H](CO)O1,nt,nt,i[17.5 µM],nt,i[13.5 µM],nt
CN(C)C(=O)/N=N/C(=O)N(C)C,nt,i,i,i,?,nt
Cc1ccc(C(=O)CC2(O)C(=O)N(Cc3ccc4c(c3)OCO4)c3ccccc32)cc1 (centres undefined),i,i,i,i,1.4µM,i
